# In PubChem BioAssay AID2284371 (EPA ToxCast):
# Results filed as inconclusive are left out. Activity calls are given as the source filed them. The calls were made as follows: active = hit-call score of the fitted dose curve at least 0.9, where 1 is the maximum; inconclusive = response in the unintended direction; inactive = score below 0.9.
# Assay: ATG_M_61_EcoTox2: Attagene TRANS-FACTORIAL EcoTox-2 HepG2 Assay for M61 Transcription Factor (Internal Marker)
# Method: ATG_EcoTox2 is a cell-based, multiplexed assay created by modifying the existing Attagene TRANS-FACTORIAL system to include a panel of nuclear receptors from some or all the following species: human (Homo sapiens), african clawed frog (Xenopus laevis), rainbow trout (Oncorhynchus mykiss), japanese medaka (Oryzias latipes), and zebrafish (Danio rerio). The ECOTOX2-FACTORIAL format uses HepG2, a human liver cell line, with measurements taken at 24 hours after chemical dosing in a 24-well plate. ATG_M_61_EcoTox2 is one of 29 assay components calculated in the ATG_EcoTox2 assay. It is designed to make measurements of mRNA induction, a form of inducible reporter, as detected with fluorescence intensity signals by Reverse transcription polymerase chain reaction (RT-PCR) and Capillary electrophoresis technology.The assay endpoint ATG_M_61_EcoTox2 was analyzed in the positive analysis fitting direction relative to DMSO as the negative control and baseline of activity. Using a type of inducible reporter, measures of mRNA for gain-of-signal activity can be used to understand the background control at the transcription factor-level as they relate to the gene. Furthermore, this assay endpoint can be referred to as a secondary readout, because this assay has produced multiple assay endpoints where this one serves a background control function. To generalize the intended target to other relatable targets, this assay endpoint is annotated to the background measurement intended target family, where the subfamily is internal marker.
# Human liver HepG2 cells are transiently transfected with multiple reporter transcription units (MRTUs) in 6-well plates using FuGene 6 reagent (Roche; 3 ml FuGene/1 mg DNA). The MRTU constructs are regulated by a cis-regulating element (promoter). Each RTU expresses a GAL4-UAS that regulates the transcription of a nearby target reporter gene sequence. A major difference between the CIS and TRANS system is that in CIS activities of endogenous TFs are measured, whereas the TRANS assay evaluates changes in activities of exogenous, chimeric NR-Gal4 proteins. […] At the end of 24 hour incubation, total RNA was isolated using TriZol reagent (Invitrogen). The isolated RNA is then reverse-transcribed using oligo(dT) primer and Mo-MLV reverse transcriptase (Invitrogen) with DNAse I (Ambion) treatment for 30 min. The one-tenth of the produced cDNA was amplified by PCR using Taq DNA polymerase (Invitrogen) and two reporter sequence-specific primers. […] The fragments were purified using Qiaquick PCR columns (Qiagen), analyzed on an ABI 3130xL genetic analyzer (Applied Biosystems) with peak positions identified by using a set of X-rhodamine (ROX)-labeled MapMarker1000 molecular weight standards (BioVentures). […]
row,SMILES,outcome
1,O=S(=O)(O)C(F)(F)C(F)(F)C(F)(F)C(F)(F)C(F)(F)C(F)(F)F,inactive
2,CCCCOCN(C(=O)CCl)c1c(CC)cccc1CC,inactive
3,O=P(Oc1ccccc1)(Oc1ccccc1)Oc1ccccc1,inactive
4,O=C(O)C(F)(F)C(F)(F)C(F)(F)C(F)(F)C(F)(F)C(F)(F)C(F)(F)F,inactive
